Common to all, as to design: scale not given: direction of the effect not stated beside the values
For test [1], the target named is Protein translocase subunit SecA (Escherichia coli (strain K12)) (UniProt P10408). Briefly: Assay to Identify E. coli SecA ATPase Inhibitors. It is filed as functional. As to conditions: 30 µM.
Test [2] deals with T1, Ubiquitin-activating enzyme e1, putative (Leishmania donovani (strain BPK282A1)) (UniProt E9BSI1).
T1 sequence (whole entry): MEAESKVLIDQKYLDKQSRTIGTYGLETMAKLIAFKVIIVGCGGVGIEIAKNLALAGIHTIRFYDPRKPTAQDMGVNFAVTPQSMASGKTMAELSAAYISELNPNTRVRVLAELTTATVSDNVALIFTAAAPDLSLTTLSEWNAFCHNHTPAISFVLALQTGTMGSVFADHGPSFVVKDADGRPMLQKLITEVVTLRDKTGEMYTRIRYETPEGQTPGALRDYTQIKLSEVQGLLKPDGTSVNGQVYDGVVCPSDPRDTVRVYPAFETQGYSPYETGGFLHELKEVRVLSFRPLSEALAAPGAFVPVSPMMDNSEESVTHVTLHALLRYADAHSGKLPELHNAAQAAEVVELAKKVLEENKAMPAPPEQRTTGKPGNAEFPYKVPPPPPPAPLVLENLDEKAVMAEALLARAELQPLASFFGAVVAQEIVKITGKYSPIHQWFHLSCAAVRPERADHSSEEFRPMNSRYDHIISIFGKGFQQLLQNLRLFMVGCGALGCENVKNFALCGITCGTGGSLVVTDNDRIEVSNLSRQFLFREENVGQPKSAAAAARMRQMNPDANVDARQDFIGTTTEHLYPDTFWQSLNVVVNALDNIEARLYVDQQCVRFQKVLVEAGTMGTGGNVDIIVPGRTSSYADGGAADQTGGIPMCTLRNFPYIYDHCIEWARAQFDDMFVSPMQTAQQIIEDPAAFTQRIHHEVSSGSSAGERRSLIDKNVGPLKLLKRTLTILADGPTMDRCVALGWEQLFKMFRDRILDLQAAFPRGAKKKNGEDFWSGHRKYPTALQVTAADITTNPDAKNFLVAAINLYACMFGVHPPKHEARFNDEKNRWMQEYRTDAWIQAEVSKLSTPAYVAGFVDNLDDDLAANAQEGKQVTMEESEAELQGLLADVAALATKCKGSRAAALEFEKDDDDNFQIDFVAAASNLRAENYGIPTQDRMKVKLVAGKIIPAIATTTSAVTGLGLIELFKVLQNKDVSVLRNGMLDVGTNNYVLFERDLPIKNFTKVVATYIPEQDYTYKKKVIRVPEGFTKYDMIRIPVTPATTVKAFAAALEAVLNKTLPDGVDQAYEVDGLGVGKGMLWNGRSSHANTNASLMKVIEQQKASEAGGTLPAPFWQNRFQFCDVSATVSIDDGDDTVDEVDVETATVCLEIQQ
Briefly: Leishmania donovani Ubiquitin Activating Enzyme (LdE1). Format: functional. As to conditions: 30 µM.

Test [3] addresses AMP-activated protein kinase, AMPK (Homo sapiens) (UniProt P54646+O43741+P54619+Q9UGJ0+Q9Y478+Q13131+Q9UGI9). Briefly: AMP-dependent Kinase enzyme assay. An in vitro enzyme assay that detects ADP turnover that is directly proportional to AMPK activity. This uses naive AMPK that is activated during the assay with MK-8722. Format: functional. As to conditions: 30 µM.
Test [4] has as its target Sialic acid-binding Ig-like lectin 9 (Homo sapiens) (UniProt Q9Y336). The test can be described thus: Hs-Siglec9 ALPHAscreen SOP 20170721. As to conditions: 10 µM.
A further test has as its system Trypanosoma cruzi. Briefly: Trypanosoma cruzi phosphomannomutase and mannose-1-phosphate guanylyltransferase assay. Format: functional. As to conditions: 10 µM.
In test [5] the target is T2, Arginase-2, mitochondrial (Homo sapiens) (UniProt P78540).
T2 sequence (whole entry): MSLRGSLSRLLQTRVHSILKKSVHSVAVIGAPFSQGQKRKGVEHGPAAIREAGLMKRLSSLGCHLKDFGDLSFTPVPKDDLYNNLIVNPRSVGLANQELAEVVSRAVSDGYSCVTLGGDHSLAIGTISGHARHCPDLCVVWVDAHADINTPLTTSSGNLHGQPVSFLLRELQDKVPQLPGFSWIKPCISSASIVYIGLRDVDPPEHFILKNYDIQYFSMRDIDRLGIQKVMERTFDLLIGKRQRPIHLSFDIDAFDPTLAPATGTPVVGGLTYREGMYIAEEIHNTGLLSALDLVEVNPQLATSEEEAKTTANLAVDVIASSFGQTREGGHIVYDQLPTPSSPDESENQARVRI
The test can be described thus: in vitro enzyme assay to detect the production of urea directly proportional to the activity of Arginase II. Note: in the data most compounds retested in dose-response had high values. Format: functional. The following applies: 33.3 µM.

The target in test [6] is T3, Proteasome subunit beta (Trypanosoma cruzi) (UniProt O96673).
T3 sequence (whole entry): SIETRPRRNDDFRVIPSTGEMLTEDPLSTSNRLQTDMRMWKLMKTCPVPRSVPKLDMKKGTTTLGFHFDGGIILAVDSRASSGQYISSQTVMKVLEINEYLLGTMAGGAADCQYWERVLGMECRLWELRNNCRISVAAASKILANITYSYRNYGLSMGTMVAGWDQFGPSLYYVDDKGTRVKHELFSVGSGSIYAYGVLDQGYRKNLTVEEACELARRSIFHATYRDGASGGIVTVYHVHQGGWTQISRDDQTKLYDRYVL
Briefly: Trypanosoma cruzi proteasome chymotrypsin-like activity (TcProtChymo) assay. Note: in the data most compounds retested in dose-response had high values. The following applies: 9.37 µM. Format: functional.

The species named for another test is Homo sapiens. The test can be described thus: To identify inhibition of the IFN signalling (Jak-Stat) pathway via expression of an eGFP reporter gene under the control of an IFN-stimulated response element (ISRE) containing MxA promoter. It is filed as functional. As to conditions: 30 µM. A general note: A reporter such as luciferase makes a cellular process visible.

For test [7], the target named is T4, Tyrosyl-tRNA synthetase, putative (Trypanosoma cruzi (strain CL Brener)) (UniProt Q4DSP6).
T4 sequence (whole entry): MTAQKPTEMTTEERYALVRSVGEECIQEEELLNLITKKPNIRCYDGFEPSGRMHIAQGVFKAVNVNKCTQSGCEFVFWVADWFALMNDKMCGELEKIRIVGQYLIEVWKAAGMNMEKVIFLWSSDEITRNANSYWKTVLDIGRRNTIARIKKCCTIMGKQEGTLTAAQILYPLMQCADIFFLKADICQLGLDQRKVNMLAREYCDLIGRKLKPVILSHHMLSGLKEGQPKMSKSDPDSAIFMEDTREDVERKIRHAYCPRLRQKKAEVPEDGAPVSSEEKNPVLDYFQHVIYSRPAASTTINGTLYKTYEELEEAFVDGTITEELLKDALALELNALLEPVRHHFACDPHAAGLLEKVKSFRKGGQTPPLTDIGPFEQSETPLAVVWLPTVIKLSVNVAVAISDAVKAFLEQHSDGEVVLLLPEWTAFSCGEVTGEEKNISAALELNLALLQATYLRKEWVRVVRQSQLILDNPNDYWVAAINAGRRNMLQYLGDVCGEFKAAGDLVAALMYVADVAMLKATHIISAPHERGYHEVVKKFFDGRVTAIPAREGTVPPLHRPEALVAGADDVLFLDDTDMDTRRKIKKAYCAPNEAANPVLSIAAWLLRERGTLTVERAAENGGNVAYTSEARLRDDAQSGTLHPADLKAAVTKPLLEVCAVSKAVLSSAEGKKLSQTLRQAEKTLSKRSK
The test can be described thus: Trypanosoma cruzi tyrosyl tRNA synthetase (TcYRS) _High Tyrosine SOP. Note: in the data most compounds retested in dose-response had high values. It is filed as functional. The following applies: 30 µM.

In test [8] the target is T4, Tyrosyl-tRNA synthetase, putative (Trypanosoma cruzi (strain CL Brener)). The test can be described thus: Trypanosoma cruzi tyrosyl tRNA synthetase (TcYRS) SOP. It is filed as functional. As to conditions: 30 µM.
Test [9] addresses Chromo domain-containing protein 1 (Saccharomyces cerevisiae (strain ATCC 204508 / S288c) (Baker's yeast)) (UniProt P32657). Briefly: ScCHD-1 Enzyme Inhibition Assay. Note: in the data most compounds retested in dose-response had high values. Format: functional. The following applies: 30 µM.

These results are taken from ChEMBL document CHEMBL3988442, “University of Dundee, Small-Polar-MMV Screening Library” (2021).

The structures appear in SMILES notation. For some of these results: Potency and affinity values are given separately.

Chain of Sialic acid-binding Ig-like lectin 9 (Homo sapiens) (Q9Y336 whole entry): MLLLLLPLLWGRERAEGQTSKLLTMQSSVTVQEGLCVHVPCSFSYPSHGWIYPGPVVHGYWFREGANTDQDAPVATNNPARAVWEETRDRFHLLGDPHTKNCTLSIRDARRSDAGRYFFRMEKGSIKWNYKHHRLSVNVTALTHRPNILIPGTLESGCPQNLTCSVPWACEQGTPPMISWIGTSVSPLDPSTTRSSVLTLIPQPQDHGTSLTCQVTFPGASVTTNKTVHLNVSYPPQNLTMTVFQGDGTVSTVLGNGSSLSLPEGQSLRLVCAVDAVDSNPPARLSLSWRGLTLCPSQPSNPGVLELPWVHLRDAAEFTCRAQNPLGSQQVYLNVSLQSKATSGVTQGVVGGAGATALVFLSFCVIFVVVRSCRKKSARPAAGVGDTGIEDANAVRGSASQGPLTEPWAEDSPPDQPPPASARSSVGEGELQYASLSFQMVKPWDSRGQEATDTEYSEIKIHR
Chain of Chromo domain-containing protein 1 (Saccharomyces cerevisiae (strain ATCC 204508 / S288c) (Baker's yeast)) (P32657 whole entry, the tested form may be a part): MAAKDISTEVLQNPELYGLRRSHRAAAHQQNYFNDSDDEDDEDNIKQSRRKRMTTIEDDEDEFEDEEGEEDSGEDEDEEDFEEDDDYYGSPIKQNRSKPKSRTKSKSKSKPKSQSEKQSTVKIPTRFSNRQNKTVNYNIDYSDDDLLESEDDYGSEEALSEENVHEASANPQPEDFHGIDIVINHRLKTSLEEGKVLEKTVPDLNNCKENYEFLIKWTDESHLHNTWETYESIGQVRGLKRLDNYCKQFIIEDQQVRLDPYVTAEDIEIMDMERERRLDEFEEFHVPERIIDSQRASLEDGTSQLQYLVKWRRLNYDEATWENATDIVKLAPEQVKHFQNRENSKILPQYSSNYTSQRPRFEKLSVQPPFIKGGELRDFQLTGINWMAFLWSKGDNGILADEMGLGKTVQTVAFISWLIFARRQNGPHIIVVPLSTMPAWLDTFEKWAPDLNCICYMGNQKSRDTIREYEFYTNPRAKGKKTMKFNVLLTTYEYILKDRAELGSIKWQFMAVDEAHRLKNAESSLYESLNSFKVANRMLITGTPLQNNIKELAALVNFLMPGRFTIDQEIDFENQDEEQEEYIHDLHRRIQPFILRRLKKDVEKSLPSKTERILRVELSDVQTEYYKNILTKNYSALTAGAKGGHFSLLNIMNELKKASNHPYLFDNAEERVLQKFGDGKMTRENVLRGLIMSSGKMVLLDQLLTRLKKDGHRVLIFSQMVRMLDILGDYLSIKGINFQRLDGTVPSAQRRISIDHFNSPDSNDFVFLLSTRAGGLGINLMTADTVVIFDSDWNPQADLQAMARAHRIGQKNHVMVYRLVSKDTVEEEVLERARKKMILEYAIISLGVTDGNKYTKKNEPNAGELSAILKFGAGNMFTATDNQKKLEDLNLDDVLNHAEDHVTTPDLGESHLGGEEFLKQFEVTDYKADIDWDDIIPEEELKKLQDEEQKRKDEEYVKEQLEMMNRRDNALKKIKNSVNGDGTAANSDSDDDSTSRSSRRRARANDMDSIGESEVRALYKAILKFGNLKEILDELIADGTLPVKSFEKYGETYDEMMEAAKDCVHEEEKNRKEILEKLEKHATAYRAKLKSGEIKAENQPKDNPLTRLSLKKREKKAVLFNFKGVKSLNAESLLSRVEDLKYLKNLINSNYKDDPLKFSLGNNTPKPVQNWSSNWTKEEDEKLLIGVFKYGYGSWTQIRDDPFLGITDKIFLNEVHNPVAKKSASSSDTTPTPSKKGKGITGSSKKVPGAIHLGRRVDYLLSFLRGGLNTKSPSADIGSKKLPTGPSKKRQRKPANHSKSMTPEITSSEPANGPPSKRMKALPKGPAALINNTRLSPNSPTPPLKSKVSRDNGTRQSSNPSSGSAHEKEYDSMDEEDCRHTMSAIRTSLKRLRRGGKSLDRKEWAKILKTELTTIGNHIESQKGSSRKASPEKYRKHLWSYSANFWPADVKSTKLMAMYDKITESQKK
Chain of Protein translocase subunit SecA (Escherichia coli (strain K12)) (P10408 whole entry): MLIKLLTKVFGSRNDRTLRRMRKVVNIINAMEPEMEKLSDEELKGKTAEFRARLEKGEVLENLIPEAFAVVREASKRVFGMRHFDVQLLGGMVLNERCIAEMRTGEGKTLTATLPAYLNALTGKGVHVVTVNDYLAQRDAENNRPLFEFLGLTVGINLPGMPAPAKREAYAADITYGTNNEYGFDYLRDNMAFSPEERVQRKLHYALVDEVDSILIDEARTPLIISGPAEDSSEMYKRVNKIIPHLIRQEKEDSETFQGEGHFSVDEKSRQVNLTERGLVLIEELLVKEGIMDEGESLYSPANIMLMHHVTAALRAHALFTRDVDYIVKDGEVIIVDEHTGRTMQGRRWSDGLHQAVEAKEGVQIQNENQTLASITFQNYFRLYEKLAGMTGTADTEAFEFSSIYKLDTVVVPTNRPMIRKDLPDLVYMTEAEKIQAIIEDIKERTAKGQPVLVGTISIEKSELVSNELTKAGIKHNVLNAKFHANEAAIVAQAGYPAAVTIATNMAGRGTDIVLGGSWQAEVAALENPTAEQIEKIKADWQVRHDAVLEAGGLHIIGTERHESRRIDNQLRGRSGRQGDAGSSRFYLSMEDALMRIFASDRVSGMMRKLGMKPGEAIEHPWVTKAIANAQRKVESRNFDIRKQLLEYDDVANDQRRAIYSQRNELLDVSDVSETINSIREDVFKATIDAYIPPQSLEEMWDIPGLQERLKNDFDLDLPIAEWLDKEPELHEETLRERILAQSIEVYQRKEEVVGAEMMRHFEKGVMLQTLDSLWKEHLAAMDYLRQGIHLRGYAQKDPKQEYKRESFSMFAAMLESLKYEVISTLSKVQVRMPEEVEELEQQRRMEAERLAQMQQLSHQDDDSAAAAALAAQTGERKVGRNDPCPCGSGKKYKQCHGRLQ

As for `CCN1CCN(c2nc(C(C)C)nc3c(C)nn(CC)c23)CC1`, the Percent Effect is -8.3% in test [1]; 0% in [2]; -2.21% in test [3]; 5.36% in test [4]; -1.28% in the test with Trypanosoma cruzi; -5.52% in [5]. Moreover, the Percent Effect in test [6] is -0.832%; in the test filed under Homo sapiens, 1.81%; in test [7], -2.15%; in [8], -48.1%; in [9] it was -0.207%.
Turning to `CC1CCN(C(=O)c2ccn(COc3ccc(F)cc3)n2)CC1`, the Percent Effect in test [1] is -1.66%; in [2], 5.2%; in test [3] it was -0.0433%; in [4] it was 10.1%; in the test on Trypanosoma cruzi, 2.26%; in test [5], -5.52%. The Percent Effect in test [6] was 25%; in the test listed under Homo sapiens it was -6.17%; in test [7], 6.45%; in test [8], 16.1%; in test [9], -3.54%.
Regarding `O=C(COCC1CC1)N1CCCC(n2ccnc2)C1` (stereo unspecified), the Percent Effect in test [1] is -2.64%; in test [2], 11.4%; in test [3], 1.59%; in test [4] it was -0.338%; with Trypanosoma cruzi, -1.33%; in test [5], 2.37%. For the same molecule, the Percent Effect in test [6] was 9.26%; in the test filed under Homo sapiens it was 5.7%; in test [7] it was 1.04%; in test [8] it was 5.06%; in [9], -21.1%.
Turning to `Cc1nn(C)c(N(C)C)c1CNC1CCc2c(F)cccc21` (stereo unspecified), the Percent Effect in test [1] was 0.322%; in [2], 13.2%; in test [3], -5.14%; in [4], -4.54%; in the test with Trypanosoma cruzi, 4.89%; in test [5] it was 5.75%. Also, the Percent Effect was 17% in test [6]; -1.05% in the test filed under Homo sapiens; 6.37% in test [7]; 17.1% in [8]; -6.66% in [9].
For the molecule `COCCN1CCCC(O)(CN2CCN(c3ncccc3C)CC2)C1=O` (stereo unspecified), the Percent Effect is 5.28% in [1]; -27% in test [2]; -3.41% in [3]; 7.83% in test [4]; -5.21% in the test with Trypanosoma cruzi; 0.476% in test [5]. Further, the Percent Effect was 15.3% in [6]; 9.99% in the test filed under Homo sapiens; 8.99% in [7]; 12.2% in test [8]; -5.83% in test [9].
`c1ccc(OC[C@]23COC[C@H]2CN(c2ncccn2)C3)nc1`: the Percent Effect was 0.189% in test [1]; 8% in test [2]; 1.07% in [3]; 5.7% in test [4]; 6.37% with Trypanosoma cruzi; -59.3% in test [5]. Also, the Percent Effect was 12.7% in [6]; -4.34% in the test listed under Homo sapiens; 3.12% in test [7]; 17.5% in test [8]; -8.1% in test [9].
For the molecule `Cc1nc(CN2CCc3ncnc(C)c3CC2)cs1`, the Percent Effect was -4.35% in test [1]; 0% in test [2]; 0.161% in [3]; 1.66% in test [4]; 4.99% with Trypanosoma cruzi; 3.5% in test [5]. In addition, the Percent Effect in [6] is 10.3%; in the test listed under Homo sapiens it was -27.4%; in [7] it was 2.16%; in [8] it was 7.69%; in test [9], 4.23%.
As for `c1coc(-c2nnc(CN3CCOC(Cn4cccn4)C3)o2)c1` (stereo unspecified), the Percent Effect was -5.27% in test [1]; 7.59% in test [2]; -2.15% in [3]; 1.36% in test [4]; 6.89% in the test with Trypanosoma cruzi; 0.76% in [5]. The Percent Effect in [6] is 11.6%; in the test filed under Homo sapiens it was 8.37%; in test [7], 5.42%; in test [8], 13.9%; in [9] it was -6.49%.
For the molecule `Cn1nnc2c1C(COCC1CC1)CN(C(=O)Cc1ccsc1)C2` (stereo unspecified), the Percent Effect in [1] was -5.15%; in test [2], 23.4%; in test [3], -3.67%; in test [4], 0.591%; in the test with Trypanosoma cruzi it was 4.63%; in [5] it was -3.23%. The Percent Effect in [6] was 9.57%; in the test listed under Homo sapiens, 4.27%; in test [7] it was -1.06%; in test [8] it was 14.1%; in test [9], -12.5%.
With `CCOc1ccccc1Nc1nc2c(C)nn(C)c2c(=O)n1C`, the Percent Effect in test [1] was -4.55%; in test [2] it was 20.8%; in test [3] it was 1.12%; in [4], 10.9%; in the test with Trypanosoma cruzi, 3.64%; in [5], 6.9%. For the same molecule, the Percent Effect in [6] was 10.7%; in the test listed under Homo sapiens it was -5.39%; in [7], 8.6%; in [8], 18.5%; in test [9], -6.44%.
For `CC(C)c1nc2c(n1C)CCN(Cc1nc(-c3ccsc3)no1)C2`, the Percent Effect was -1.67% in test [1]; -24.3% in test [2]; -9.21% in test [3]; 0.639% in test [4]; 7.71% in the test with Trypanosoma cruzi; -1.29% in [5]. In addition, the Percent Effect in test [6] is 10.1%; in the test filed under Homo sapiens, 1.59%; in [7], 9.9%; in test [8], 25.6%; in [9], -0.805%.
